# Data: PubChem BioAssay
# Unmarked numbers belong to inactive results. Calls of active or inactive are those of the source.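 The calls were made as follows: active = compounds whose cell count with miR-34 switched on is under 0.7 times the count with it off; inactive = the rest.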 Numbered stars: 1 amine (or outer) side, 2 acyl side, 3 side chain; on linkers, the order of the positions; unused ones are H or OH. Bridge positions count the residues as written; N and C are the ends. Square brackets hold non-standard residues; d marks the D form. Side chains are listed from the residue outwards. Peptide text beside a SMILES is read from it. * marks the point of attachment. ξ: configuration not given here. ΔAla(E,3-NHCONH2) = NC(=O)N/C=C(/N)C(=O)O; X1 = NC1=NCCC(C(N[*:1])C(=O)[*:2])N1; Heptanoyl(6-Me) = CC(C)CCCCC(=O)*; X2 = CCC(C)C(N)C1=NC(C(=O)*)CS1; ξβ3hOrn = NCCCC(N)CC(=O)*; Orn = NCCC[CH](N)C(=O)O; Dab = NCC[CH](N)C(=O)O; Dap = NC[CH](N)C(=O)O
# Test: viability loss with induced miR-34 in A549 – imaging, A549 dox-inducible miR-34, nuclei and caspase counts, primary screen (AID 1347080); also: test concentration not given here
# Details: A549 miR-34 inducible, Hoechst nuclei count, 48 h; stronger effect = lower value; cell number ratio, induced over uninduced
row,Compound,fold change
1,CCCCC(=O)O[C@]1(C(=O)CO)CCC2C3CCC4=CC(=O)CC[C@]4(C)C3[C@@H](O)C[C@@]21C (stereo not given in full),0.833
2,CCCCC/C=C/CCC(=O)N[C@H]1[C@H](Oc2c3cc4cc2Oc2ccc(cc2Cl)[C@@H](O[C@@H]2O[C@H](CO)[C@@H](O)[C@H](O)[C@H]2NC(C)=O)[C@@H]2NC(=O)[C@H](NC(=O)[C@@H]4NC(=O)[C@H]4NC(=O)C(Cc5ccc(c(Cl)c5)O3)NC(=O)[C@H](N)c3ccc(O)c(c3)Oc3cc(O)cc4c3)c3ccc(O)c(c3)-c3c(OC4O[C@H](CO)[C@@H](O)[C@H](O)[C@@H]4O)cc(O)cc3[C@@H](C(=O)O)NC2=O)O[C@H](CO)[C@@H](O)[C@@H]1O (stereo not given in full),0.918
3,CC(C)(C)NCC(O)COc1cccc2c1CCCC2=O (stereo not given),0.83
4,CC(C)CCCC(C)[C@H]1CCC2C3CC=C4C[C@@H](O)CC[C@]4(C)C3CC[C@@]21C (stereo not given in full),0.96
5,CCC(=O)OCC(=O)[C@@]1(OC(=O)CC)[C@@H](C)CC2C3CCC4=CC(=O)C=C[C@]4(C)C3(F)[C@@H](O)C[C@@]21C (stereo not given in full),0.918
6,CC(=O)Nc1ccc(S(=O)(=O)Nc2onc(C)c2C)cc1,0.897
7,CO/N=C(\C(=O)NC1C(=O)N2C(C(=O)OCOC(=O)C(C)(C)C)=C(/C=C\c3scnc3C)CSC12)c1csc(N)n1 (stereo not given),0.904
8,CC1C/C=C/C=C/C=C/C=C/C(O[C@@H]2O[C@H](C)[C@@H](O)[C@H](N)[C@@H]2O)CC2OC(O)(CC(O)CC3OC3/C=C/C(=O)O1)CC(O)C2C(=O)O (stereo not given in full),0.858
9,C[C@]12CCC(=O)C=C1C=CC1C2CC[C@@]2(C)C1CC[C@@]21CCC(=O)O1 (stereo not given in full),0.895
10,CC(C)c1c(C(=O)c2ccccc2)c(-c2ccccc2)c(-c2ccc(F)cc2)n1CC[C@@H](O)C[C@@H](O)CC(=O)O,0.867
11,CC(CCC(=O)O)[C@H]1CCC2C3C(=O)C[C@@H]4CC(=O)CC[C@]4(C)C3CC(=O)[C@@]21C (stereo not given in full),0.923
12,CC(=O)Nc1cc2ccccc2oc1=O,0.955
13,CCCCCCCCCCC[C@@H](C[C@H]1OC(=O)[C@H]1CCCCCC)OC(=O)[C@@H](CC(C)C)NC=O,0.887
14,CC(=O)OCC(=O)[C@@]12OC(C)(C)O[C@@H]1CC1C3C[C@H](F)C4=CC(=O)C=C[C@]4(C)[C@@]3(F)[C@@H](O)C[C@@]12C (stereo not given in full),0.893
15,CC[C@@H]1OC(=O)C[C@@H](O)[C@H](C)[C@@H](O[C@@H]2O[C@H](C)[C@@H](O)[C@H](N(C)C)[C@H]2O)[C@@H](CCN2C[C@H](C)C[C@H](C)C2)C[C@@H](C)C(=O)/C=C/C(C)=C\[C@@H]1CO[C@@H]1O[C@H](C)[C@@H](O)[C@@H](OC)[C@H]1OC,0.885
16,O=C(OC[C@H]1O[C@H](OC(=O)c2cc(O)c(O)c(OC(=O)c3cc(O)c(O)c(O)c3)c2)[C@H](OC(=O)c2cc(O)c(O)c(OC(=O)c3cc(O)c(O)c(O)c3)c2)[C@@H](OC(=O)c2cc(O)c(O)c(OC(=O)c3cc(O)c(O)c(O)c3)c2)[C@@H]1OC(=O)c1cc(O)c(O)c(OC(=O)c2cc(O)c(O)c(O)c2)c1)c1cc(O)c(O)c(OC(=O)c2cc(O)c(O)c(O)c2)c1,0.602 (active)
17,CC(C)C1CCC(C(=O)N[C@@H](Cc2ccccc2)C(=O)O)CC1 (stereo not given in full),0.867
18,CCC(C)C(=O)O[C@H]1C[C@H](O)C=C2C=C[C@H](C)[C@H](CC[C@@H](O)C[C@@H](O)CC(=O)O)C21 (stereo not given in full),0.861
19,CCC(C)C1NC(=O)C(CCN)NC(=O)C(NC(=O)C(CCN)NC(=O)C(NC(=O)C(CCN)NC(=O)CCCCC(C)C)C(C)O)CCNC(=O)C(C(C)O)NC(=O)C(CCN)NC(=O)C(CCN)NC(=O)C(C(C)CC)NC1=O (stereo not given) ({Heptanoyl(6-Me)}-[Dab]T[Dab][Dab][Dab]II[Dab][Dab]T; lactam 4-C; configuration not given here),0.901
20,CC1=C(C(=O)O)N2C(=O)[C@@H](NC(=O)[C@H](N)C3=CCC=CC3)C2SC1 (stereo not given in full),0.89

row,Compound,fold change
1,OC[C@@H](O)C(O[C@@H]1O[C@H](CO)[C@H](O)[C@H](O)[C@H]1O)[C@H](O)[C@@H](O)CO (stereo not given in full),0.87
2,"NCCCC(N)CC(=O)NCC1NC(=O)C(CO)NC(=O)C(N)CNC(=O)C(C2CCN=C(N)N2)NC(=O)/C(=C\NC(N)=O)NC1=O (stereo not drawn) (H-[Dap]S[Dap](ξβ3hOrn)[ΔAla(E,3-NHCONH2)][X1]; lactam 1-C; configuration not given here)",0.856
3,COCC1=C(C(=O)OC(C)OC(=O)OC(C)C)N2C(=O)[C@@H](NC(=O)/C(=N/OC)c3csc(N)n3)[C@H]2SC1 (stereo not given in full),0.924
4,C#C[C@]1(OC(C)=O)CCC2C3CCC4=C/C(=N/O)CCC4C3CC[C@@]21CC (stereo not given in full),0.914
5,CCC(C)C(N)C1=NC(C(=O)NC(CC(C)C)C(=O)NC(CCC(=O)O)C(=O)NC(C(=O)NCCCCC2NC(=O)C(CC(N)=O)NC(=O)C(CC(=O)O)NC(=O)C(Cc3cnc[nH]3)NC(=O)C(Cc3ccccc3)NC(=O)C(C(C)CC)NC(=O)C(CCCN)NC2=O)C(C)CC)CS1 (stereo not drawn) (cyclo(DNK([Ile-Glu-Leu-X2])[Orn]IFH); configuration not given here),0.838
6,C[N+](C)(C)CCOP(=O)([O-])OP(=O)(O)OC[C@H]1OC(n2ccc(N)nc2=O)[C@H](O)[C@@H]1O (stereo not given in full),0.9
7,CCN[C@@H]1C[C@H](N)[C@@H](O[C@H]2OC(CN)=CC[C@H]2N)[C@H](O)[C@H]1OC1OC[C@](C)(O)[C@H](NC)[C@H]1O (stereo not given in full),0.763
8,C[C@]12C=CC(=O)C=C1CCC1C2[C@@H](O)C[C@@]2(C)C1CC[C@]2(O)C(=O)COC(=O)CCC(=O)O (stereo not given in full),0.822
9,O=C(N[C@@H](CO)[C@H](O)c1ccc([N+](=O)[O-])cc1)C(Cl)Cl,1
10,N[C@H](Cc1cc(I)c(Oc2ccc(O)c(I)c2)c(I)c1)C(=O)O,0.92
11,NC(Cc1c[nH]c2ccccc12)C(=O)O (stereo not given),0.933
12,O=C(O)C1=C(CSc2nnnn2CS(=O)(=O)O)CS[C@@H]2C(NC(=O)[C@H](O)c3ccccc3)C(=O)N12 (stereo not given in full),0.834
13,O=C1O[C@H](C(O)CO)C(O)=C1O (stereo not given in full),0.918
14,CC1=C(C(=O)O)N2C(=O)[C@@H](NC(=O)C(N)c3ccc(O)cc3)[C@H]2SC1 (stereo not given in full),0.948
15,C=C1CC[C@H](O)C/C1=C/C=C1\CCCC2(C)C1CCC2C(C)CCCC(C)C (stereo not given in full),0.909
16,CC(=O)c1cc2ccccc2oc1=O,0.915
17,CCc1cc(Cl)c(OC)c(C(=O)NCC2CCCN2CC)c1O (stereo not given),0.847
18,OC[C@H]1OC([S-])[C@H](O)[C@@H](O)[C@@H]1O.[Au+] (stereo not given in full),0.865
19,CC(C)(O/N=C(\C(=O)N[C@@H]1C(=O)N2C(C(=O)[O-])=C(C[n+]3ccccc3)CSC12)c1csc(N)n1)C(=O)O (stereo not given in full),0.922
20,C[C@H]1O[C@@H](O[C@H]2[C@@H](O)C[C@H](O[C@H]3[C@@H](O)C[C@H](O[C@H]4CC[C@]5(C)C6CC[C@]7(C)[C@@H](C8=CC(=O)OC8)CC[C@]7(O)C6CC[C@@H]5C4)O[C@@H]3C)O[C@@H]2C)C[C@H](O)[C@@H]1O (stereo not given in full),0.424 (active)
